The values below come from PubChem BioAssay AID1347383 (Zoeller Lab, School of Medicine, Boston University, 2020).

Active and inactive are the calls of the source.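 The calls were made as follows: active = cell survival after UV exposure 2 SD above solvent-only control wells at 10 µM, confirmed on one or two repeats; inactive = the rest.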

The experiment can be described thus: cell survival after pyrene fatty acid photosensitization – ZR-82 cells, Analyticon library, screen 2, phospholipid biosynthesis inhibitor project, primary screen (AID 1347383).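 Also: survival reflects blocked phospholipid synthesis cutting uptake of the phototoxic fatty acid; compound and fatty acid exposure 3 h then viability read next day.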 As to conditions: ZR-82 CHO cells, pyrene-fatty acid UV killing, CellTiter Blue; at 10 µM; peroxisome-deficient CHO-K1 variant; with DGAT-1, DGAT-2 and ACAT inhibitors. For orientation: Resazurin is reduced to fluorescent resorufin, in cell work by metabolically active cells.
As to `C=CCC1=CC(OC)(C(C)Cc2ccc3c(c2)OCO3)C(OC)=CC1=O` (stereo unspecified), the outcome was inactive.
Next, `C/C=C/C=C/[C@H]1Cc2cc(O)cc(O)c2O1`: “inactive”.
`CCCC/C=C\CCCCCCCc1cc(=O)c2ccccc2n1C`: the outcome was inactive.
In the case of `O=C(CCCCc1ccc(O)cc1)CCc1ccc(O)cc1` it was “inactive”; in that of `CC#CC#C/C=C1\C=CC2(OC=CC2OC(=O)C=C(C)C)O1` (stereo unspecified), “inactive”; in that of `CC(C)=CCCC1(C)C=Cc2c(c(C)cc3c2[nH]c2ccccc23)O1` (stereo unspecified), “inactive”.
In the case of `COC(=O)c1ccccc1O[C@@H]1O[C@H](CO)[C@@H](O)[C@H](O)[C@H]1O[C@@H]1O[C@@H](C)[C@H](O)[C@@H](O)[C@H]1O` it was “inactive”.
Next, `C=C1NC(=O)C2CCCN2C1=O` (stereo unspecified): “inactive”; `CC(=O)c1c(O)cc(O)c(C/C=C(\C)CCC=C(C)C)c1O`: “inactive”.
As to `COc1c(C(=O)CC(=O)c2ccccc2)ccc2occc12`, the result was inactive.
Regarding `C/C=C(/C)C(=O)O[C@@H]1C[C@@H](OC(=O)CC(C)C)C2(C)C3C(=O)C=C(C)C2C3C1(C)C` (stereo partly specified), the result was inactive.
Next, `Cc1c(O)cc2c(c1O)C(=O)c1ccccc1C2=O`: “inactive”.
In the case of `CO[C@@H]1[C@H](O)CC[C@]2(CO2)[C@H]1[C@@]1(C)O[C@@H]1CC=C(C)C` it was “inactive”; in that of `COc1cc(O)c2c(c1)C(=O)c1cc(C)cc(O)c1C2=O`, “inactive”.
Next, `CCCCCC(O)CC(O)CC(=O)O` (stereo unspecified): “inactive”; `CCCCCCCCCC(O)CC(CC(CC1CC=CC(=O)O1)OC(C)=O)OC(C)=O` (stereo unspecified): “inactive”.
`CC(C)(O)[C@@H]1Cc2cc3ccc(=O)oc3cc2O1`: the outcome was inactive.
In the case of `CCCCCCC1OC23OC1CCC2CCC(O)C3O` (stereo unspecified), the result was inactive.
On to `CC(C)=CCC/C(C)=C/CC(O)/C(C)=C/Cc1cc(C(=O)O)ccc1O` (stereo unspecified), for which the result was inactive.
In the case of `COc1cc(OC)c(C(O)C(C)O)cc1OC` (stereo unspecified) it was “inactive”.
For `O=C1c2ccc(O)cc2C(=O)c2ccc(O)cc21`, the outcome was inactive.
